For 40 molecules, outcome results are on record in PubChem BioAssay (EPA / NIEHS).

Calls of active or inactive are those of the source. The calls were made as follows: active = hit-call score of the fitted dose curve at least 0.9, where 1 is the maximum; inactive = score below 0.9.

For the test, the target named is Signal transducer and activator of transcription 3 (Homo sapiens) (UniProt P40763). The test can be described thus: ATG_STAT3_CIS: Attagene CIS-FACTORIAL HepG2 Assay for human Signal Transducer and Activator of Transcription 3 (STAT3) (AID 2282963). As to conditions: HepG2, Attagene cis-factorial STAT3 reporter transcription; actives raise or lower the signal. The method, then: ATG_CIS is a cell-based, multiplexed-readout assay that uses HepG2, a human liver cell line, with measurements taken at 24 hours after chemical dosing in a 24-well plate.ATG_STAT3_CIS is one of 52 assay component(s) measured or calculated from the ATG_CIS assay. It is designed to make measurements of mRNA induction, a form of inducible reporter, as detected with fluorescence intensity signals by Reverse transcription polymerase chain reaction (RT-PCR) and Capillary electrophoresis technology.Data from the assay component ATG_STAT3_CIS was analyzed into 1 assay endpoint. This assay endpoint, ATG_STAT3_CIS, was analyzed with bidirectional fitting relative to DMSO as the negative control and baseline of activity. Using a type of inducible reporter, measures of mRNA for gain or loss-of-signal activity can be used to understand the reporter gene at the transcription factor-level as they relate to the gene STAT3. Furthermore, this assay endpoint can be referred to as a primary readout, because this assay has produced multiple assay endpoints where this one serves a reporter gene function. To generalize the intended target to other relatable targets, this assay endpoint is annotated to the dna binding intended target family, where the subfamily is stat protein.
Chain of Signal transducer and activator of transcription 3 (Homo sapiens) (P40763 whole entry, looked up): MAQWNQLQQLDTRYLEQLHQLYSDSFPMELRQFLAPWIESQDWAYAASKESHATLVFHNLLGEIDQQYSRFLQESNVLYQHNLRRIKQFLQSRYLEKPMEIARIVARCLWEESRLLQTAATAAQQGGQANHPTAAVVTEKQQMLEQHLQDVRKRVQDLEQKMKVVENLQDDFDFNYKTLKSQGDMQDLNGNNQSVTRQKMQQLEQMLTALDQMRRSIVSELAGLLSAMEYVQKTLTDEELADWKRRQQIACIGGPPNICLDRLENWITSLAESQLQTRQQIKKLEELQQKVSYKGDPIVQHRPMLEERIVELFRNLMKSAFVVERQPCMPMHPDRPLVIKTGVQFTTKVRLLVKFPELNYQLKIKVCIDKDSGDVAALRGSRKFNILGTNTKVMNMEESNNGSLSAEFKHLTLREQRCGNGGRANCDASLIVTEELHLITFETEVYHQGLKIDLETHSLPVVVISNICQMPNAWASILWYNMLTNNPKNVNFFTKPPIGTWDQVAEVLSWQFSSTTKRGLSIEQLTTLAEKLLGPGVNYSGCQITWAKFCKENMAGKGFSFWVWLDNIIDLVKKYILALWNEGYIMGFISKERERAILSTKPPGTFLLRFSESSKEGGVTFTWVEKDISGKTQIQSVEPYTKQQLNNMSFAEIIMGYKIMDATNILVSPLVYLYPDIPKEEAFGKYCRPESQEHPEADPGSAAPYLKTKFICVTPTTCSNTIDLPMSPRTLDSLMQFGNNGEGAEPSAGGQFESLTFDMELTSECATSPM
Human liver HepG2 cells are transiently transfected with multiple reporter transcription units (MRTUs) in 6-well plates using FuGene 6 reagent (Roche; 3 ml FuGene/1 mg DNA). The MRTU constructs are regulated by a cis-regulating element (promoter). […] A major difference between the CIS and TRANS system is that in CIS activities of endogenous TFs are measured, whereas the TRANS assay evaluates changes in activities of exogenous, chimeric NR-Gal4 proteins. […] At the end of 24 hour incubation, total RNA was isolated using TriZol reagent (Invitrogen). The isolated RNA is then reverse-transcribed using oligo(dT) primer and Mo-MLV reverse transcriptase (Invitrogen) with DNAse I (Ambion) treatment for 30 min. The one-tenth of the produced cDNA was amplified by PCR using Taq DNA polymerase (Invitrogen) and two reporter sequence-specific primers. The PCR products were fluorescently labeled by primer extension with 6-arboxyfluorescein (6-FAM) 5'-labeled reporter sequence-specific primer (2 min at 95 C, 20 s at 68 C and 10 min at 72 C) and these products were digested with 5U of HpaI (New England Biolabs) for 2h at 37 C. The fragments were purified using Qiaquick PCR columns (Qiagen), analyzed on an ABI 3130xL genetic analyzer (Applied Biosystems) with peak positions identified by using a set of X-rhodamine (ROX)-labeled MapMarker1000 molecular weight standards (BioVentures). The raw capillary electrophoresis data was processed using Attagraph software (Attagene).
With `O=C(O)CCCOc1ccc(Cl)cc1Cl`, the result was inactive.

With `CCCN(CCC)c1c([N+](=O)[O-])cc(C(F)(F)F)cc1[N+](=O)[O-]`, the molecule was classed as inactive.

For the molecule `COc1cc(OC)nc(NC(=O)NS(=O)(=O)c2cc(NC=O)ccc2C(=O)N(C)C)n1`, the call was inactive. Then `O=[N+]([O-])/N=C1\NCCN1Cc1ccc(Cl)nc1`, with “inactive”. As for `COc1nn(CSP(=S)(OC)OC)c(=O)s1`, the result was inactive. The result for `O=S1OCC2C(CO1)C1(Cl)C(Cl)=C(Cl)C2(Cl)C1(Cl)Cl` (stereo not given) reads “inactive”. Then `CCC(C)Nc1c([N+](=O)[O-])cc(C(C)(C)C)cc1[N+](=O)[O-]` (stereo not given), with “inactive”; and `CC(C)N(C(=O)COc1nnc(C(F)(F)F)s1)c1ccc(F)cc1`, with “inactive”. `O=C(O)COc1ccc(Cl)cc1Cl`: the molecule was called inactive. The result for `N#Cc1c(Cl)c(Cl)c(Cl)c(C#N)c1Cl` reads “inactive”.

Regarding `O=S(=O)(O)C(F)(F)C(F)(F)C(F)(F)C(F)(F)C(F)(F)C(F)(F)C(F)(F)C(F)(F)F`, the call was inactive. Then `COP(=S)(OC)Oc1ccc([N+](=O)[O-])cc1`, with “inactive”; and `CCN(CC)C(=O)SCc1ccc(Cl)cc1`, with “inactive”; and `CCC(C)(C)C(=O)OC1=C(c2ccc(Cl)cc2Cl)C(=O)OC12CCCCC2`, with “inactive”. Then `Cc1[nH]c(=O)n(C(C)(C)C)c(=O)c1Cl`, with “inactive”; and `CNC(=O)CSP(=S)(OC)OC`, with “inactive”; and `ClC1C(Cl)C(Cl)C(Cl)C(Cl)C1Cl` (stereo not given), with “inactive”.

Take `Oc1cc(Cl)ccc1Oc1ccc(Cl)cc1Cl`: the molecule was classed as inactive. The result for `O=[N+]([O-])c1c(Cl)c(Cl)c(Cl)c(Cl)c1Cl` reads “inactive”; that for `CCc1ccc(C(=O)NN(C(=O)c2cc(C)cc(C)c2)C(C)(C)C)cc1`, “inactive”. `[2H]C1([2H])[n+]2ccccc2-c2cccc[n+]2C1([2H])[2H]`: the result was inactive. Then `CNC(=O)Oc1cccc(N=CN(C)C)c1`, with “inactive”; and `Clc1ccccc1-c1nnc(-c2ccccc2Cl)nn1`, with “inactive”. Then `O=C(Nc1ccccc1)Nc1cnns1`, with “inactive”.

On to `CNC(=O)/C=C(\C)OP(=O)(OC)OC`, for which the molecule was called inactive. Then `CCS(=O)(=O)c1cccnc1S(=O)(=O)NC(=O)Nc1nc(OC)cc(OC)n1`, with “inactive”; and `CCCN(CCOc1c(Cl)cc(Cl)cc1Cl)C(=O)n1ccnc1`, with “inactive”. The result for `O=C(O)C(F)(F)C(F)(F)C(F)(F)C(F)(F)C(F)(F)C(F)(F)C(F)(F)F` reads “inactive”; that for `CCOc1nc(NC)nc(NC(=O)NS(=O)(=O)c2ccccc2C(=O)OC)n1`, “inactive”; that for `COP(=O)(OC)OC=C(Cl)Cl`, “inactive”. Turning to `CC1(C)C(C=C(Cl)Cl)C1C(=O)OC(C#N)c1ccc(F)c(Oc2ccccc2)c1` (stereo not given), the call was inactive. Regarding `CC(C)(C)C(O)C(Oc1ccc(Cl)cc1)n1cncn1` (stereo not given), the outcome was inactive.

With `CCOC1Oc2ccc(OS(C)(=O)=O)cc2C1(C)C` (stereo not given), the outcome was inactive. Then `CN1CSC(=S)N(C)C1`, with “inactive”; and `COP(=S)(OC)Oc1ccc(SC)c(C)c1`, with “inactive”. Then `CCC(C)(NC(=O)c1cc(Cl)c(C)c(Cl)c1)C(=O)CCl` (stereo not given), with “inactive”; and `CC[C@H](C)[C@H]1O[C@]2(C=C[C@@H]1C)C[C@@H]1C[C@@H](C/C=C(\C)[C@@H](O[C@H]3C[C@H](OC)[C@@H](O[C@H]4C[C@H](OC)[C@@H](O)[C@H](C)O4)[C@H](C)O3)[C@@H](C)/C=C/C=C3\CO[C@@H]4[C@H](O)C(C)=C[C@@H](C(=O)O1)[C@]34O)O2` (tested in a mixture with another compound), with “inactive”. Take `CNC(=O)Oc1ccccc1OC(C)C`: the call was inactive. The result for `COC(=O)c1ccccc1S(=O)(=O)NC(=O)Nc1nc(C)nc(OC)n1` reads “inactive”; that for `CC(C)OC(=O)Nc1cccc(Cl)c1`, “inactive”.
